These results are taken from PubChem BioAssay (EPA / NIEHS).

Records with an inconclusive call do not appear. Calls of active or inactive are those of the source. The calls were made as follows, unless noted: active = hit-call score of the fitted dose curve at least 0.9, where 1 is the maximum; inactive = score below 0.9.

The nature of experiment [1]: ATG_NFI_CIS: Attagene CIS-FACTORIAL HepG2 Assay for human Nuclear Factor I (NFI) (AID 2282989). Particulars: HepG2 cis-regulatory reporter, NFI response element transcription; actives raise or lower the signal. The procedure, abridged: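 HepG2, transient MRTU, 24 h exposure; RNA→cDNA→PCR→FAM label→HpaI→CE fluorescence. Bidirectional fit, DMSO = baseline.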
Experiment [2] deals with Myc proto-oncogene protein (Homo sapiens) (UniProt P01106). Nature of the experiment: ATG_Myc_CIS: Attagene CIS-FACTORIAL HepG2 Assay for human Myelocytomatosis (Myc) Proto-Oncogene Transcription Factor (AID 2282990). Particulars: HepG2, Attagene cis-reporter transcription factor activity; actives raise or lower the signal. The gist of the method:
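Cells of the HepG2 human liver line bear multiple cis-driven reporter transcription units. Reporter mRNA after 24 h exposure is reverse-transcribed, amplified, labelled and resolved by capillary electrophoresis, with gain- or loss-of-signal fitting relative to DMSO.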

Experiment [3] in a line: ATG_NF_kB_CIS: Attagene CIS-FACTORIAL HepG2 Assay for human Nuclear Factor Kappa B (NF-kB) (AID 2282991). Particulars: HepG2 Attagene cis-factorial NF-kB reporter mRNA; actives raise or lower the signal. The procedure, abridged:
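HepG2, transient multi-reporter transfection, cis promoter elements (endogenous TFs). 24 h exposure. Total RNA → RT → PCR → 6-FAM label → HpaI → CE. Gain/loss vs DMSO.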

The nature of experiment [4]: ATG_NRF2_ARE_CIS: Attagene CIS-FACTORIAL HepG2 Assay for human Nuclear Factor Erythroid 2 Related Factor 2 (NFR2) response to Antioxidant Response Elements (ARE) (AID 2282992).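 As to AC50: reporter mRNA level measured by RT-PCR and capillary electrophoresis fluorescence.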 Particulars: HepG2 Attagene ARE/NRF2 reporter, transcription factor activity; actives raise or lower the signal. The gist of the method:
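Multiplexed reporter mRNA profiling in HepG2 after a 24 h chemical exposure. Curves fitted in both directions relative to DMSO negative control.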

A short description of experiment [5]: ATG_Oct_MLP_CIS: Attagene CIS-FACTORIAL HepG2 Assay for human Octamer-Binding Transcription Factor (Oct) (AID 2282993). Particulars: HepG2 Attagene cis-factorial Oct reporter, mRNA; actives raise or lower the signal. The gist of the method:
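Multiplexed cis-reporter assay in human liver HepG2 cells, 24 h incubation. Reporter RNA amplified and labelled, then resolved by capillary electrophoresis; DMSO serves as negative control and baseline.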

Experiment [6] addresses Cellular tumor antigen p53 (Homo sapiens) (UniProt P04637). Description: ATG_p53_CIS: Attagene CIS-FACTORIAL HepG2 Assay for human p53 Transcription Factor (AID 2282994). Particulars: HepG2 p53 cis-element reporter, Attagene mRNA; actives raise or lower the signal. The procedure, abridged:
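Multiplexed reporter mRNA assay in human HepG2 liver cells; cis-regulated units report endogenous factor activity. Values come from bidirectional curve fitting against DMSO negative control after 24 h treatment.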

The nature of experiment [7]: BSK_3C_TissueFactor: BioMAP Diversity Plus: 3C Assay for Tissue Factor Biomarker Activity (AID 2282997). Particulars: BioMAP 3C HUVEC, tissue factor biomarker readout; actives raise or lower the signal. The gist of the method:
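Endothelial monolayers (human umbilical vein, primary) are dosed, incubated 24 h, and assayed for Tissue Factor by ELISA; DMSO serves as negative control for bidirectional fitting.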

Experiment [8] is described as follows: BSK_3C_uPAR: BioMAP Diversity Plus: 3C Assay for Urokinase-type plasminogen activator receptor (uPAR) Biomarker Activity (AID 2282998). Particulars: BioMAP 3C HUVEC, uPAR biomarker ELISA; actives raise or lower the signal. The procedure, abridged: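 Dose primary human umbilical vein endothelial cells, incubate 24 h, measure cell-surface uPAR by ELISA, then fit the signal in both directions against the DMSO negative control.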
For orientation: In an ELISA, binding on a coated surface is turned into a signal by an enzyme label.

A short description of experiment [9]: BSK_3C_VCAM1: BioMAP Diversity Plus: 3C Assay for Vascular cell adhesion molecule 1 (VCAM1) Biomarker Activity (AID 2282999). Particulars: BioMAP 3C HUVEC, VCAM1 ELISA, cytokine-stimulated; actives raise or lower the signal. The gist of the method: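 Endothelial cells from human umbilical vein are treated with test chemical. At 24 h, VCAM-1 is measured by ELISA, and responses in either direction are fitted relative to DMSO.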

Experiment [10] can be described thus: BSK_4H_Eotaxin3: BioMAP Diversity Plus: 4H Assay for Eotaxin 3 Biomarker Activity (AID 2283000).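 As to outcome: CCL26 protein level quantified by ELISA in parallel with SRB cytotoxicity check.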 Particulars: primary human endothelial cells (HUVEC); actives raise or lower the signal. The procedure, abridged: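 ELISA quantitation of CCL26 (Eotaxin-3) protein from chemically dosed human vascular endothelial cells at 24 h; increases and decreases both scored relative to DMSO-treated baseline.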

The target in experiment [11] is human Peroxisome Proliferator-activated Receptor delta (PPARd), PPARD (gene 5467) (UniProt Q03181). Nature of the experiment: ATG_PPARd_TRANS: Attagene TRANS-FACTORIAL HepG2 Assay for human Peroxisome Proliferator-activated Receptor delta (PPARd) (AID 2283002; active = hit-call score of the fitted dose curve at least 0.9, where 1 is the maximum). The gist of the method:
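Cell-based TRANS reporter: HepG2, transient MRTU transfection, 24 h exposure. Readout = reporter mRNA (RT-PCR/CE, 6-FAM). Gain-of-signal fit vs DMSO control.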

Read-out in experiment [12]: Intercellular Adhesion Molecule 1 (ICAM1), ICAM1 (gene 3383)
Nature of the experiment: BSK_3C_ICAM1: BioMAP Diversity Plus: 3C Assay for Intercellular Adhesion Molecule 1 (ICAM1) Biomarker Activity (AID 2283003). Particulars: primary human endothelial cells (HUVEC); actives raise or lower the signal. The procedure, abridged:
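ICAM-1 levels measured by ELISA after HUVEC cultures in the 3C system had been dosed for 24 h. Gain or loss of signal relative to DMSO was fitted in both directions.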

Experiment [13] can be described thus: BSK_3C_Proliferation: Cell Proliferation Assessment in the BioMAP Diversity Plus: 3C Assay (AID 2283006).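 As to AC50: potency may reflect either rise or fall in cell number versus DMSO.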 Particulars: primary human endothelial cells (HUVEC). The gist of the method: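 Read-out is total protein by SRB absorbance at 560 nm, taken as a proxy for relative cell number. Primary human umbilical vein endothelium cultured below confluence was dosed for 48 h, TCA-fixed and SRB-stained; curves were fitted bidirectionally versus DMSO.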

The target of experiment [14] is Nuclear receptor subfamily 1 group I member 2 (Homo sapiens) (UniProt O75469). Nature of the experiment: ATG_PXR_TRANS: Attagene TRANS-FACTORIAL HepG2 Assay for human Pregnane X Receptor (PXR) (AID 2283008; active = hit-call score of the fitted dose curve at least 0.9, where 1 is the maximum). The procedure, abridged: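 Measures mRNA induction of a GAL4-UAS-driven reporter in human HepG2 cells transiently expressing PXR fused to Gal4, following 24 h treatment. DMSO served as negative control and baseline.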

Experiment [15] has as its target human RAR-related Orphan Receptor beta (RORb), RORB (gene 6096) (UniProt Q92753). Nature of the experiment: ATG_RORb_TRANS: Attagene TRANS-FACTORIAL HepG2 Assay for human RAR-related Orphan Receptor beta (RORb) (AID 2283010; active = hit-call score of the fitted dose curve at least 0.9, where 1 is the maximum). The procedure, abridged: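 Readout is reporter-gene mRNA induction, detected as fluorescence after RT-PCR and capillary electrophoresis, fitted for gain of signal against DMSO controls. Transiently transfected HepG2 liver cells carrying GAL4-UAS reporter constructs were treated for 24 hours.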

Experiment [16] concerns the target human Peroxisome Proliferator-activated Receptor alpha (PPARa), PPARA (gene 5465) (UniProt Q07869). Description: ATG_PPARa_TRANS: Attagene TRANS-FACTORIAL HepG2 Assay for human Peroxisome Proliferator-activated Receptor alpha (PPARa) (AID 2283001; active = hit-call score of the fitted dose curve at least 0.9, where 1 is the maximum;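 as to AC50: potency for gain of reporter signal over DMSO so agonist or activator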). The procedure, abridged:
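Read-out is fluorescence of reporter cDNA fragments resolved by capillary electrophoresis after RT-PCR. Human HepG2 liver cells carried transfected PPARa-Gal4 chimera and GAL4-UAS reporter units, treated 24 h; activity scored as increase over DMSO.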

Experiment [17] addresses Peroxisome proliferator-activated receptor gamma (Homo sapiens) (UniProt P37231). Description: ATG_PPARg_TRANS: Attagene TRANS-FACTORIAL HepG2 Assay for human Peroxisome Proliferator-activated Receptor-gamma (PPARg) (AID 2283007; active = hit-call score of the fitted dose curve at least 0.9, where 1 is the maximum). The gist of the method:
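Multiplexed reporter transcription units in HepG2, 24 h dosing, reporter transcripts quantified by fluorescent RT-PCR and capillary electrophoresis. Increase over DMSO scored.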

Experiment [18] addresses Retinoic acid receptor alpha (Homo sapiens) (UniProt P10276). Description: ATG_RARa_TRANS: Attagene TRANS-FACTORIAL HepG2 Assay for human Retinoic Acid Receptor alpha (RARa) (AID 2283005; active = hit-call score of the fitted dose curve at least 0.9, where 1 is the maximum). The gist of the method:
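Reporter transcripts, measured by RT-PCR with fluorescent labeling and capillary electrophoresis after 24 h dosing, reflect activity of an exogenous human RARa–GAL4 fusion in transiently transfected HepG2. Fitted for increase relative to DMSO.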

The target in experiment [19] is human Retinoic Acid Receptor gamma (RARg), RARG (gene 5916) (UniProt P13631). Description: ATG_RARg_TRANS: Attagene TRANS-FACTORIAL HepG2 Assay for human Retinoic Acid Receptor gamma (RARg) (AID 2283009; active = hit-call score of the fitted dose curve at least 0.9, where 1 is the maximum). The gist of the method: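 Transient transfection of HepG2 with multi-reporter constructs, then 24 h chemical treatment. Total RNA isolated, reverse-transcribed, PCR-amplified, fluorescently labelled and resolved by capillary electrophoresis; activity scored as mRNA induction versus DMSO.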
Sequence of human Retinoic Acid Receptor gamma (RARg), RARG (gene 5916) (P13631 whole entry, looked up): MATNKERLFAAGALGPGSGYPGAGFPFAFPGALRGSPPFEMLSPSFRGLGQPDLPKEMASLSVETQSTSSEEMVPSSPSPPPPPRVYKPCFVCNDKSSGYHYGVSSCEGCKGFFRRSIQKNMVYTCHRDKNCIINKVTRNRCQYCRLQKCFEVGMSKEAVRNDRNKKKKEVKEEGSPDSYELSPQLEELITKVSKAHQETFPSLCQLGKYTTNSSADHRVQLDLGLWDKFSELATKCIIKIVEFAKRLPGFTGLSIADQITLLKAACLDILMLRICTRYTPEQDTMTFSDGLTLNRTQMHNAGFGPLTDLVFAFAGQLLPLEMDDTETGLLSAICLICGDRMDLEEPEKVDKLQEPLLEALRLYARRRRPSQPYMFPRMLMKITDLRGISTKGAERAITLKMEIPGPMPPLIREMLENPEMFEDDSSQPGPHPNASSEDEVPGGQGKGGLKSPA

Sequence of Myc proto-oncogene protein (Homo sapiens) (P01106 whole entry, looked up): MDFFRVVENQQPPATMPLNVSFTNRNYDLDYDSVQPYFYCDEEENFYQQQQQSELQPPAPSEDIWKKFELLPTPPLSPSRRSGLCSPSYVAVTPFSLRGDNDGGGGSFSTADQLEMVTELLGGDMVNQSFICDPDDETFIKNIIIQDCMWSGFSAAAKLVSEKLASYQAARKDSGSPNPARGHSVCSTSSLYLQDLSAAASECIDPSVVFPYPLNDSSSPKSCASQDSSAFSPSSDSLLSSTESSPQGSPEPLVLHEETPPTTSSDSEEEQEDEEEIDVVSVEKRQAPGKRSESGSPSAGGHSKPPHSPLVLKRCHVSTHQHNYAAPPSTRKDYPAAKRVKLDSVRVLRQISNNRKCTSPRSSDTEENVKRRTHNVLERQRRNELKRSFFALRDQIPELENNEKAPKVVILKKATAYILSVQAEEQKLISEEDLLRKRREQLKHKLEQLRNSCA
Sequence of human Peroxisome Proliferator-activated Receptor delta (PPARd), PPARD (gene 5467) (Q03181 whole entry, looked up): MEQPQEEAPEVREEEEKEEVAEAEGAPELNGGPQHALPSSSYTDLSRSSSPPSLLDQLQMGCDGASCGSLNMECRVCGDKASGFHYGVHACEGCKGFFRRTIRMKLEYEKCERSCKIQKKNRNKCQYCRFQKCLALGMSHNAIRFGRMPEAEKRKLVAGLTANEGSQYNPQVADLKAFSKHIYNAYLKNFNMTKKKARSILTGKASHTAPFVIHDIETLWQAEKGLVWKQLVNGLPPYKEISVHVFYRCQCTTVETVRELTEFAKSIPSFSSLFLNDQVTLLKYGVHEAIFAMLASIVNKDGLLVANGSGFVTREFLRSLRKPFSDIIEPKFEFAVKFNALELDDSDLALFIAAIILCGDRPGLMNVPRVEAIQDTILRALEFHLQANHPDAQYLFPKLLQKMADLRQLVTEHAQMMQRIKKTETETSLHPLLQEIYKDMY
Sequence of Cellular tumor antigen p53 (Homo sapiens) (P04637 whole entry, looked up): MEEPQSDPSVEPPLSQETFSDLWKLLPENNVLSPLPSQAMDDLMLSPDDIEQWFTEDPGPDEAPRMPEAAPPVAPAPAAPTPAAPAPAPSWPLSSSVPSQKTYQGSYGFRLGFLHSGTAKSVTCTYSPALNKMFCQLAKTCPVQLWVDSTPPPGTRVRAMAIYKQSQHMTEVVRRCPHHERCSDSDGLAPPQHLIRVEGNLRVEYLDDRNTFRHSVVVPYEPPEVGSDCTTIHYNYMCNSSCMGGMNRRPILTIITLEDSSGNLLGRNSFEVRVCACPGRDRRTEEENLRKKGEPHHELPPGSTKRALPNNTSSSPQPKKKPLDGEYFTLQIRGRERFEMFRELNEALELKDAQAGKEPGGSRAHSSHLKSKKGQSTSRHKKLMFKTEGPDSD
Sequence of Peroxisome proliferator-activated receptor gamma (Homo sapiens) (P37231 whole entry, looked up): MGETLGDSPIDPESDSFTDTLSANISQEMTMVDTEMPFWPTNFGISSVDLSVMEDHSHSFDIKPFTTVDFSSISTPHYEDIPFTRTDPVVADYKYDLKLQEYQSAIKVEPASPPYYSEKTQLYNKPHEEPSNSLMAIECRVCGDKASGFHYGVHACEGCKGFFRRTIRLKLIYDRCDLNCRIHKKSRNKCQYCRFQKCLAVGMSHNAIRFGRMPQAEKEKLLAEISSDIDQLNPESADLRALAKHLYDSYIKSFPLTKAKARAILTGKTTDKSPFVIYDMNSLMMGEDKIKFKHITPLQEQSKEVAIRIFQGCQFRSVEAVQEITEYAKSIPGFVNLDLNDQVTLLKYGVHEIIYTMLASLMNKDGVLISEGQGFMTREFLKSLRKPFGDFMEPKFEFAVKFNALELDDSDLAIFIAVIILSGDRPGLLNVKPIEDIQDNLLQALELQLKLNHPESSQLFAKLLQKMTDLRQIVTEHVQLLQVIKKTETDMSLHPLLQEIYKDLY
Sequence of Nuclear receptor subfamily 1 group I member 2 (Homo sapiens) (O75469 whole entry, looked up, the tested form may be a part): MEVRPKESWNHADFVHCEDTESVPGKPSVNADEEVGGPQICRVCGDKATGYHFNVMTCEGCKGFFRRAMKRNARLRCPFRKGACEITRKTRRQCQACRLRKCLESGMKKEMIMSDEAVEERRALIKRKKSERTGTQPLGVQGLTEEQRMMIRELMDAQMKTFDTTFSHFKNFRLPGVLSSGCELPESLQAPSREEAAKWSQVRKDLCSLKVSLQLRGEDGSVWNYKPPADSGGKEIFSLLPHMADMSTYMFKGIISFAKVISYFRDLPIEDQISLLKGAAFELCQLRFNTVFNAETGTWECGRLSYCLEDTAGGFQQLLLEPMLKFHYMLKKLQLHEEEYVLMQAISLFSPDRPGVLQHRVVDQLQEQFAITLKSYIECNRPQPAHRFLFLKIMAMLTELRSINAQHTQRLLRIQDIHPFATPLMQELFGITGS
Sequence of human Peroxisome Proliferator-activated Receptor alpha (PPARa), PPARA (gene 5465) (Q07869 whole entry, looked up, the tested form may be a part): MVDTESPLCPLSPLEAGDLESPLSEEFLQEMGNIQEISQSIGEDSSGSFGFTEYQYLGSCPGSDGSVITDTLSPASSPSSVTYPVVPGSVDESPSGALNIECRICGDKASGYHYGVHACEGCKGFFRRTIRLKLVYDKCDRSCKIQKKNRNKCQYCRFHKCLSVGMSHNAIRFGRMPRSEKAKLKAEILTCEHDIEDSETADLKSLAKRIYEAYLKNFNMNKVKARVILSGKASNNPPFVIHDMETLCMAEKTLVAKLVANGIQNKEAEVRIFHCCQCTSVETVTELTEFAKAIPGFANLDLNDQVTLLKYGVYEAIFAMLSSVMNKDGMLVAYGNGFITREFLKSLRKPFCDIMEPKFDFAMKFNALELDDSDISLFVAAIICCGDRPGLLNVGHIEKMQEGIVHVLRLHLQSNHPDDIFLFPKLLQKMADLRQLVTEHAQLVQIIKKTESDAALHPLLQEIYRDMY
Sequence of human RAR-related Orphan Receptor beta (RORb), RORB (gene 6096) (Q92753 whole entry, looked up, the tested form may be a part): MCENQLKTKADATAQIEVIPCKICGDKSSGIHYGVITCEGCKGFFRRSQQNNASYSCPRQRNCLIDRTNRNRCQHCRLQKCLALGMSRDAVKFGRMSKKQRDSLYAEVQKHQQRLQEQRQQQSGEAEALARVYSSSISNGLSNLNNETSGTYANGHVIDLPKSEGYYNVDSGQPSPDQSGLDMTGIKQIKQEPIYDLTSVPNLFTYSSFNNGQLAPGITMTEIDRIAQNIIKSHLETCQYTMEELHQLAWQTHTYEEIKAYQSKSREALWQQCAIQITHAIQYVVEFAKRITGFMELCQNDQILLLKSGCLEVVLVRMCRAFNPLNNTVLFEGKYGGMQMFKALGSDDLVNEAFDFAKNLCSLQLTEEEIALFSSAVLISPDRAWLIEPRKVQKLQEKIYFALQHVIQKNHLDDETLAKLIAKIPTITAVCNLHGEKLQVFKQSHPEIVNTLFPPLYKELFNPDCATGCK
Sequence of Retinoic acid receptor alpha (Homo sapiens) (P10276 whole entry, looked up, the tested form may be a part): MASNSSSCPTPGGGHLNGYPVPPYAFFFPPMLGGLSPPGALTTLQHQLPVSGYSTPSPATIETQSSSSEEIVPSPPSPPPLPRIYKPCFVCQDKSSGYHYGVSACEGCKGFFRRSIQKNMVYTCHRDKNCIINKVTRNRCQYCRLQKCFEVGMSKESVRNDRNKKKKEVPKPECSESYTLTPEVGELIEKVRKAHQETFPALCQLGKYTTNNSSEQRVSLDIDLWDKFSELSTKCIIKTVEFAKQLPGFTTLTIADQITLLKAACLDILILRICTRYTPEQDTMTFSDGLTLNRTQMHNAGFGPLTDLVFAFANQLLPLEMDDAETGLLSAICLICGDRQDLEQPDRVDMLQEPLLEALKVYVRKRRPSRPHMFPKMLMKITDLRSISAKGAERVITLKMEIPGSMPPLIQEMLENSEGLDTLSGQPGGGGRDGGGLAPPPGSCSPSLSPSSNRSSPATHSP

A word on the AC50: it is the concentration at which the activity in the assay is half-maximal. Regarding `C=CC=CC=CCCCCC`, the molecule was called inactive in experiment [1], in experiment [2], in [3], in experiment [5], in [6] and in experiment [7]. Also, the outcome in experiment [8], in [9], in experiment [10], in experiment [11], in experiment [12] and in experiment [13] was inactive. In addition, the molecule was classed as inactive in [15]. Also, the AC50 in experiment [4] is 20 µM (active); in experiment [14] it was 6.77 µM (active).
Consider `CCCCC/C=C\C/C=C\CCCCCCCC(=O)OC`, for which the call in experiment [1], in experiment [2] and in experiment [5] was inactive. Further, the AC50 in [3] is 37 µM (active); in experiment [4], 32.5 µM (active); in experiment [6], 180 µM (active); in experiment [7], 20 µM (active); in experiment [8], 33.7 µM (active); in experiment [9] it was 30 µM (active). Also, the AC50 in experiment [10] is 34 µM (active); in experiment [16] it was 32 µM (active); in [11], 100 µM (active); in [12] it was 32.7 µM (active); in experiment [13], 27.1 µM (active); in [17], 4.68 µM (active). In addition, the AC50 in [14] is 47.6 µM (active).
Regarding `CC(C)=CCCC(C)C=O` (stereo not drawn), the molecule was classed as inactive in experiment [1], in experiment [2], in [3], in experiment [4], in [5] and in experiment [6]. Also, the molecule was classed as inactive in experiment [16], in experiment [11] and in experiment [17]. In experiment [14], the AC50 is 7.95 µM (active).
In the case of `Nc1ncn([C@@H]2O[C@H](CO)[C@@H](O)[C@H]2O)c(=O)n1`, the outcome in [1], in experiment [2], in experiment [3], in experiment [4], in experiment [16] and in experiment [11] was inactive. Further, the call in experiment [18], in experiment [14] and in experiment [19] was inactive. Moreover, the values for the AC50 in experiment [5] and in experiment [6] were 8.32 µM (active) and 2.1 µM (active), respectively.
For `CC(=O)c1ccc2c(c1)CCCC2`, the result in experiment [1], in [2], in [3], in experiment [4], in experiment [5] and in [6] was inactive. The result in [16], in experiment [11], in experiment [17] and in experiment [14] was inactive.
Regarding `N#CCc1ccc(Cl)cc1Cl`, the call in experiment [1], in [2], in [3], in experiment [4], in experiment [5] and in experiment [6] was inactive. In addition, the molecule was called inactive in [16], in experiment [11], in [17] and in experiment [14].
For `CCc1c(C(=O)O)c(=O)cnn1-c1ccc(Cl)cc1`, the result in [1], in experiment [2], in [3], in [4], in experiment [5] and in [6] was inactive. In addition, the outcome in [16], in [11], in experiment [17] and in experiment [14] was inactive.
`CO[Si](OC)(OC)c1ccccc1`: the molecule was classed as inactive in [1], in experiment [2], in experiment [3], in [4], in experiment [5] and in experiment [6]. In addition, the outcome in [7], in [8], in experiment [9], in experiment [10], in [12] and in experiment [13] was inactive. Besides, the molecule was classed as inactive in experiment [14].
Consider `O=C(Nc1cccc(C(F)(F)F)c1)c1cc(Br)cc(Br)c1O`, for which the AC50 is 100 µM (active) in [1]; 166 µM (active) in experiment [2]; 169 µM (active) in experiment [3]; 0.851 µM (active) in [4]; 2.95 µM (active) in experiment [5]; 147 µM (active) in experiment [6]. Moreover, the figures for the AC50 in experiment [16], in experiment [17] and in experiment [14] were 1.58 µM (active), 2.57 µM (active) and 1.07 µM (active), respectively. Further, the result in experiment [11], in experiment [18], in [19] and in experiment [15] was inactive.
